Assay results taken from PubChem BioAssay (NCATS).
Inconclusive results are not listed. Active and inactive are the calls of the source. Calls follow the shape of the dose curve; as a rule, active = well fitted curve in the direction sought with a large enough effect; inconclusive = small, poorly fitted or top-dose-only effect, or another doubt; inactive = no such curve, though single readings can be large; an effect the other way counts as inactive or inconclusive.

Key:
HEK293T [1] = test: qHTS assay to identify novel small-molecules to repurpose for Merkel cell carcinoma treatment (AID 1296009); conditions: MCC and control cell lines, CellTiter-Glo viability, 72 h; at 44.8 µM (top of the series) unless noted; also: nearly all actives have a fitted effect of over 60% in size
In short: (§1)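 Luminescence from CellTiter-Glo, read 10 min after addition at room temperature, reported viability following a 72 hr, 37 degree celsius treatment with NPC or MIPE compounds in titration; values normalized to plate controls.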

MCC-13 = test: as above; conditions: MCC and control cell lines, CellTiter-Glo viability, 72 h; series mostly up to 46 µM
In short: as §1

MCC-26 = test: as above; conditions: MCC and control cell lines, CellTiter-Glo viability, 72 h; series mostly up to 46 µM
In short: as §1

MKL-1 = test: as above; conditions: MCC and control cell lines, CellTiter-Glo viability, 72 h; series mostly up to 46 µM
In short: as §1

MKL-2 = test: as above; conditions: MCC and control cell lines, CellTiter-Glo viability, 72 h; series mostly up to 46 µM
In short: as §1

UISO = test: as above; conditions: MCC and control cell lines, CellTiter-Glo viability, 72 h; series mostly up to 46 µM
In short: as §1

WaGa = test: as above; conditions: MCC and control cell lines, CellTiter-Glo viability, 72 h; series mostly up to 46 µM
In short: as §1

C33A = test: Primary qHTS to identify gynecologic anti-cancer compounds using libraries of approved drugs and bioactive compounds (AID 1345084); conditions: Gynecologic cancer cell panel viability, ATPlite luminescence, 48 h; series mostly up to 57.5 µM; also: nearly all actives have a fitted effect of over 55% in size
In short: (§2)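 Five-point cytotoxicity, 48 h drug exposure at 37 C, 5% CO2, on cells seeded 16 h beforehand. ATP content read by ATPlite luminescence.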

CAOV3 = test: as above; conditions: Gynecologic cancer cell panel viability, ATPlite luminescence, 48 h; series mostly up to 57.5 µM
In short: as §2

CASKI = test: as above; conditions: Gynecologic cancer cell panel viability, ATPlite luminescence, 48 h; series mostly up to 57.5 µM
In short: as §2

Es-2 = test: as above; conditions: Gynecologic cancer cell panel viability, ATPlite luminescence, 48 h; series mostly up to 57.5 µM
In short: as §2

HeLa = test: as above; conditions: Gynecologic cancer cell panel viability, ATPlite luminescence, 48 h; series mostly up to 57.5 µM
In short: as §2

JEG-3 = test: as above; conditions: Gynecologic cancer cell panel viability, ATPlite luminescence, 48 h; series mostly up to 57.5 µM
In short: as §2

OV90 = test: as above; conditions: Gynecologic cancer cell panel viability, ATPlite luminescence, 48 h; series mostly up to 57.5 µM
In short: as §2

PA-1 = test: as above; conditions: Gynecologic cancer cell panel viability, ATPlite luminescence, 48 h; series mostly up to 57.5 µM
In short: as §2

SKOV3 = test: as above; conditions: Gynecologic cancer cell panel viability, ATPlite luminescence, 48 h; series mostly up to 57.5 µM
In short: as §2

Tov-21-G = test: as above; conditions: Gynecologic cancer cell panel viability, ATPlite luminescence, 48 h; series mostly up to 57.5 µM
In short: as §2

Hek293T [2] = test: as above; conditions: Gynecologic cancer cell panel viability, ATPlite luminescence, 48 h, control line for the selectivity index; series mostly up to 57.5 µM
In short: as §2

NIH3T3 = test: qHTS assay to identify novel small-molecules to repurpose for Merkel cell carcinoma treatment (AID 1296009); conditions: MCC and control cell lines, CellTiter-Glo viability, 72 h; at 44.8 µM (top of the series); also: nearly all actives have a fitted effect of over 60% in size
In short: as §1
% is scaled to controls: 0 for no effect and ±100 for the full control effect.

CCC1Nc2cc(Cl)c(S(N)(=O)=O)cc2S(=O)(=O)N1 (configuration not stated)
inactive: outcome (HEK293T [1]) | Potency (MCC-13) | Potency (MCC-26) | Potency (MKL-1) | Potency (MKL-2) | Potency (UISO) | Potency (WaGa) | Potency (C33A) | Potency (CAOV3) | Potency (CASKI) | Potency (Es-2) | Potency (HeLa) | Potency (JEG-3) | Potency (OV90) | Potency (PA-1) | Potency (SKOV3) | Potency (Tov-21-G)

N=C(N)N1CCc2ccccc2C1
inactive: activity change, negative = cytotoxicity (MCC-13) 22.3% [at 4.84 µM] | activity change, negative = cytotoxicity (MCC-26) -4.65% [at 4.84 µM] | activity change, negative = cytotoxicity (MKL-1) -2.59% [at 4.84 µM] | activity change, negative = cytotoxicity (MKL-2) -8.08% [at 4.84 µM] | activity change, negative = cytotoxicity (UISO) -8.38% [at 4.84 µM] | activity change, negative = cytotoxicity (WaGa) -9.27% [at 4.84 µM] | activity change, negative = cytotoxicity (C33A) -2.35% [at 6.55 µM] | activity change, negative = cytotoxicity (CAOV3) 8.37% [at 6.55 µM] | activity change, negative = cytotoxicity (CASKI) -9.81% [at 6.55 µM] | activity change, negative = cytotoxicity (Es-2) -6.19% [at 6.55 µM] | activity change, negative = cytotoxicity (HeLa) -13.2% [at 6.55 µM] | activity change, negative = cytotoxicity (Hek293T [2]) 5.39% [at 6.55 µM] | activity change, negative = cytotoxicity (JEG-3) -0.277% [at 6.55 µM] | activity change, negative = cytotoxicity (OV90) 0.455% [at 6.55 µM] | activity change, negative = cytotoxicity (PA-1) -0.819% [at 6.55 µM] | activity change, negative = cytotoxicity (SKOV3) -11.6% [at 6.55 µM] | activity change, negative = cytotoxicity (Tov-21-G) -1.06% [at 6.55 µM]

Cc1c(-c2ccccc2)oc2c(C(=O)OCCN3CCCCC3)cccc2c1=O
inactive: Potency (MCC-13) | Potency (MCC-26) | Potency (MKL-1) | Potency (MKL-2) | Potency (UISO) | Potency (WaGa) | Potency (C33A) | Potency (CAOV3) | Potency (CASKI) | Potency (Es-2) | Potency (HeLa) | Potency (Hek293T [2]) | Potency (JEG-3) | Potency (OV90) | Potency (PA-1) | Potency (SKOV3) | Potency (Tov-21-G)

CC(=O)N[C@@H](CCC(=O)O)C(=O)O
inactive: Potency (MCC-13) | Potency (MCC-26) | Potency (MKL-1) | Potency (MKL-2) | outcome (NIH3T3) | Potency (UISO) | Potency (WaGa) | Potency (C33A) | Potency (CASKI) | Potency (Es-2) | Potency (HeLa) | Potency (Hek293T [2]) | Potency (JEG-3) | Potency (OV90) | Potency (PA-1) | Potency (SKOV3) | Potency (Tov-21-G)

NCc1ccccc1Sc1ccccc1CO
inactive: Potency (MCC-13) | Potency (MCC-26) | Potency (MKL-1) | Potency (MKL-2) | outcome (NIH3T3) | Potency (UISO) | Potency (C33A) | Potency (CAOV3) | Potency (CASKI) | Potency (Es-2) | Potency (HeLa) | Potency (Hek293T [2]) | Potency (JEG-3) | Potency (OV90) | Potency (PA-1) | Potency (SKOV3) | Potency (Tov-21-G)

CCCCN=C(N)N=C(N)N
inactive: outcome (HEK293T [1]) | Potency (MCC-13) | Potency (MCC-26) | Potency (MKL-1) | Potency (MKL-2) | Potency (UISO) | Potency (C33A) | Potency (CASKI) | Potency (Es-2) | Potency (HeLa) | Potency (Hek293T [2]) | Potency (JEG-3) | Potency (OV90) | Potency (PA-1) | Potency (Tov-21-G)

Cc1cc2c(OCC(CNC(C)(C)C)OC(=O)c3ccccc3)cccc2[nH]1 (configuration not stated)
inactive: outcome (HEK293T [1]) | Potency (MCC-13) | Potency (MCC-26) | Potency (MKL-1) | Potency (MKL-2) | Potency (UISO) | Potency (C33A) | Potency (CAOV3) | Potency (CASKI) | Potency (Es-2) | Potency (HeLa) | Potency (Hek293T [2]) | Potency (JEG-3) | Potency (OV90) | Potency (PA-1) | Potency (SKOV3) | Potency (Tov-21-G)

CCCCCCCCCCCCCCCCO
inactive: Potency (MCC-13) | Potency (MCC-26) | Potency (MKL-1) | Potency (MKL-2) | Potency (UISO) | Potency (WaGa) | Potency (C33A) | Potency (CAOV3) | Potency (CASKI) | Potency (Es-2) | Potency (HeLa) | Potency (Hek293T [2]) | Potency (JEG-3) | Potency (OV90) | Potency (PA-1) | Potency (SKOV3) | Potency (Tov-21-G)

COc1cc(C)nc(-n2nc(C)cc2OC)n1
inactive: Potency (MCC-13) | Potency (MCC-26) | Potency (MKL-1) | Potency (MKL-2) | outcome (NIH3T3) | Potency (WaGa) | Potency (C33A) | Potency (CAOV3) | Potency (CASKI) | Potency (Es-2) | Potency (HeLa) | Potency (Hek293T [2]) | Potency (JEG-3) | Potency (OV90) | Potency (PA-1) | Potency (Tov-21-G)

NS(=O)(=O)Cc1noc2ccccc12
inactive: Potency (MCC-13) | Potency (MCC-26) | Potency (MKL-1) | Potency (MKL-2) | Potency (UISO) | Potency (WaGa) | Potency (C33A) | Potency (CAOV3) | Potency (CASKI) | Potency (Es-2) | Potency (HeLa) | Potency (Hek293T [2]) | Potency (JEG-3) | Potency (OV90) | Potency (PA-1) | Potency (SKOV3) | Potency (Tov-21-G)

CCN1CCN(C(=O)N[C@@H](C(=O)N[C@@H]2C(=O)N3C(C(=O)O)=C(CSc4nnnn4C)CS[C@H]23)c2ccc(O)cc2)C(=O)C1=O
inactive: Potency (MCC-13) | Potency (MCC-26) | Potency (MKL-1) | Potency (MKL-2) | Potency (UISO) | Potency (WaGa) | Potency (C33A) | Potency (CAOV3) | Potency (CASKI) | Potency (Es-2) | Potency (HeLa) | Potency (Hek293T [2]) | Potency (JEG-3) | Potency (OV90) | Potency (PA-1) | Potency (SKOV3) | Potency (Tov-21-G)

NC(=O)c1ccccc1O
inactive: outcome (HEK293T [1]) | Potency (MCC-13) | Potency (MCC-26) | Potency (MKL-1) | Potency (MKL-2) | Potency (UISO) | Potency (WaGa) | Potency (C33A) | Potency (CASKI) | Potency (Es-2) | Potency (HeLa) | Potency (Hek293T [2]) | Potency (JEG-3) | Potency (OV90) | Potency (PA-1) | Potency (SKOV3) | Potency (Tov-21-G)

C=C[C@H]1CN2CC[C@H]1C[C@@H]2[C@@H](O)c1ccnc2ccc(OC)cc12
inactive: Potency (MCC-13) | Potency (MCC-26) | Potency (MKL-1) | Potency (MKL-2) | Potency (UISO) | Potency (WaGa) | Potency (C33A) | Potency (CAOV3) | Potency (CASKI) | Potency (Es-2) | Potency (HeLa) | Potency (Hek293T [2]) | Potency (JEG-3) | Potency (OV90) | Potency (PA-1) | Potency (SKOV3) | Potency (Tov-21-G)

CCCN(CCC)S(=O)(=O)c1ccc(C(=O)O)cc1
inactive: Potency (MCC-13) | Potency (MCC-26) | Potency (MKL-1) | Potency (MKL-2) | Potency (UISO) | Potency (WaGa) | Potency (C33A) | Potency (CAOV3) | Potency (CASKI) | Potency (Es-2) | Potency (HeLa) | Potency (Hek293T [2]) | Potency (JEG-3) | Potency (OV90) | Potency (PA-1) | Potency (SKOV3) | Potency (Tov-21-G)

COc1ccc(-c2cc(C(F)F)nn2-c2ccc(S(N)(=O)=O)cc2)cc1F
inactive: Potency (MCC-13) | Potency (MCC-26) | Potency (MKL-1) | Potency (MKL-2) | Potency (UISO) | Potency (WaGa) | Potency (C33A) | Potency (CAOV3) | Potency (CASKI) | Potency (Es-2) | Potency (HeLa) | Potency (Hek293T [2]) | Potency (JEG-3) | Potency (OV90) | Potency (PA-1) | Potency (SKOV3) | Potency (Tov-21-G)
